The values that follow come from PubChem BioAssay (NCI).

Compounds without any hit were thinned out: in the full panel of roughly 79,000, 15% have a hit. Unmarked numbers belong to inactive results. Rule as the data show it: active = growth inhibition above about 70%; inactive = the rest.

This assay can be described thus: NCI Yeast Anticancer Drug Screen. Data for the rad50 strain (AID 155).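 Also: 0% = growth of vehicle-only cultures of the same strain.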 The settings on record: S. cerevisiae rad50 strain growth inhibition; at 50.0 µM; stronger effect = higher value. The gist of the method: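 Growth of the mutant yeast was measured after compound exposure and referenced to vehicle-treated cultures.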
Regarding `COC(=O)/C=C(/C(=O)OC)N(O)C(=O)CN1C(=O)c2ccccc2C1=O`, the growth inhibition was -16%.
As to `Cc1ccc(N=c2cc(-c3ccccc3)oc3ccccc23)cc1`, the growth inhibition was 11.9%.
With `COc1ccc2c(c1)C(N)CC2=O` (stereo not drawn), the growth inhibition is 14%.
As for `COc1ccc(/C=C2\C(=O)N(C(=O)Cc3ccccc3)N=C2C)cc1OC`, the growth inhibition was -20.3%.
The same measure for `C=C(C)c1ccc(C(=C)C)cc1`: -45.9%; for `NC(=O)CN1CC(C2=C(O)CN(CC(N)=O)C2=O)=CC1=O`: -23.9%.
Regarding `CC(O)C(=O)NN` (stereo not drawn), the growth inhibition is 0.75%.
Take `CCCCOc1cc2c(cc1C(C)c1ccccc1)OCO2` (stereo not drawn): the growth inhibition is -0.35%.
In the case of `C=CCO[Si](OCC=C)(OCC=C)OCC=C`, the growth inhibition was 0.85%.
`NCCN1C(=O)c2ccccc2C1(O)c1ccc(Cl)cc1` (stereo not drawn): the growth inhibition was -6.25%.
In the case of `CCCCSc1nc2c([nH]1)c(=O)n(C)c(=O)n2C`, the growth inhibition was -0.75%.
With `O=C(O)CSc1n[nH]c(-c2ccc(O)cc2)n1`, the growth inhibition was -18.3%.
In the case of `CCOC(=O)c1ccc(NC(=O)/C=C/C(=O)O)cc1`, the growth inhibition was -20.2%.
As to `CN1CCC=C(COC(=O)C(C)(C)C)C1`, the growth inhibition was 1.8%.
In the case of `COc1ccc2nc3cc(Cl)ccc3c(Sc3ccc(NC(C)=O)cc3)c2c1`, the growth inhibition was 22.1%.
In the case of `CC(C)C(=O)Nc1ccc(Cl)c(Cl)c1`, the growth inhibition is 33.9%.
For the molecule `O=C(c1ccccc1)[C@@H]1C[C@H](Sc2ccccc2)c2cc(Cl)ccc2N1`, the growth inhibition is 39.7%.
Regarding `NCCCNCCCCNC(=O)C(O)NC(=O)CC(O)CCCCN=C(N)N` (stereo not drawn), the growth inhibition was -1.45%.
